This is a sample that favours compounds with a hit; in the whole collection about 6.5% have one here.
VACV Venus inh = qHTS for Stage-Specific Inhibitors of Vaccinia Orthopoxvirus: Venus Reporter Primary qHTS; Vaccinia virus Venus reporter expression, fluorescence; AID 720580, 2013; 0.46% of 330,000 active; Potency, µM (titrated, usually from 36.5 µM), for inactives: at the top dose activity change, negative = inhibition, usual class: inhibitors; calls by dose curve; tested in A549 cells; also: potency is read from the fitted curve at half-maximal effect; nearly all actives have a fitted effect of over 30% in size
HCMV antiviral = qHTS Assay for inhibitors of the human cytomegalovirus (HCMV); activity change, negative = inhibition, % at 57.5 µM; 4.5% of 410,000 active; HFF cells, HCMV-luciferase reporter, 72 h; active compounds read low; in the data active = activity change below about -60%; inconclusive = no clear call, values can overlap the other calls; inactive = above about -39%
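Two-dose cell screen: HFF monolayers treated with compounds and infected with luciferase-expressing HCMV at 1 PFU/cell, 72 h at 37C, then lysed for luciferase measurement.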
FMDV inh = High Throughput Screening for Foot and Mouth Disease Virus Antivirals; FMDV antiviral cell-based qHTS; Potency, µM (series often up to 57.9 µM), for inactives: top-dose activity change, negative = inhibition, usual class: inhibitors; 1.2% of 410,000 active; calls by dose curve; tested in HEK293T cells; also: read-out not given here; potency is read from the fitted curve at half-maximal effect; nearly all actives have a fitted effect of over 45% in size
Vaccinia mCherry = qHTS for Stage-Specific Inhibitors of Vaccinia Orthopoxvirus: mCherry Reporter Primary qHTS; Vaccinia virus mCherry reporter infection, fluorescence; Potency, µM (top dose mostly 36.5 µM), inactives show at the top dose activity change, negative = inhibition, usual class: inhibitors; 0.63% of 310,000 active; calls by dose curve; tested in A549 cells; also: potency is read from the fitted curve at half-maximal effect; nearly all actives have a fitted effect of over 35% in size
Marburg entry inh = qHTS for inhibitors of binding or entry into cells for Marburg Virus. Marburg virus pseudotyped entry inhibition, cell reporter. Potency, µM (doses to about 37.8 µM), for inactives: top-dose activity change, negative = inhibition, actives largely listed as inhibitors. 1.8% of 300,000 active. AID 540276, 2011; calls by dose curve; tested in HEK293 cells; also: potency is read from the fitted curve at half-maximal effect
LASV entry inh = qHTS for Inhibitors of binding or entry into cells for Lassa Virus; Lassa virus pseudotype entry inhibition, cell reporter; Potency, µM (doses to about 37.9 µM), for the others: at the top dose activity change, negative = inhibition, actives largely listed as inhibitors; 1.2% of 300,000 active; calls by dose curve; tested in HEK293 cells; also: potency is read from the fitted curve at half-maximal effect; nearly all actives have a fitted effect of over 50% in size
Active calls of the source: *; i = inactive; u = inconclusive; x = no result given; ! = a repeat was not active; [ ] = dose if it differs, or a comment. % is scaled to controls: 0 for no effect and ±100 for the full control effect.

SMILES	VACV Venus inh	HCMV antiviral	FMDV inh	Vaccinia mCherry	Marburg entry inh	LASV entry inh
Cc1nc2cc(OC(=O)N(C)Cc3cccc(-c4ccncc4)c3)ccc2s1	-17%	x	28µM*	12%	x	x
C[C@@H]1CC[C@H]2C(=O)O[C@@H](Cc3ccccc3)CN2[C@H]1c1ccc(Br)cc1	x	x	x	x	7%[14.2 µM]	x
CC(C)c1ccc(CN2C(=O)C(n3ccc4ccccc43)c3cc(Cl)ccc32)cc1 (configuration not stated)	x	-76*	x	x	x	x
CCOc1cccc(C2C=C(c3ccc4c(c3)OCO4)NC(c3ccccc3F)N2)c1O (configuration not stated)	-15%	x	x	-4%	x	x
C#CC1(O)C2C=C(OC)C(=O)C1C(c1ccccc1)C2C (configuration not stated)	x	x	x	x	26%[14.2 µM]	x
CCOc1ccc(S(=O)(=O)NCc2ccncc2)cc1	x	-96*	-14%	x	u	u
COc1ccc(C(=O)/C(C#N)=N/Nc2cccc([N+](=O)[O-])c2)cc1	x	-98*	u	x	15µM*	10µM*
Cc1[nH]n(-c2ccccc2)c(=O)c1C(=O)c1ccccc1	-11%	58	-2%	i	-29%[46.1 µM]	u
O=C(c1cccc(Cl)c1)N1CCCC(Cn2cc(C(=O)N3CCCC3)nn2)C1 (configuration not stated)	0%	x	14%	-4%	x	x
NCC1OC(O[C@H]2[C@H](O)[C@@H](OC3C(O)C(N)CC(N)C3OC3OC(CO)C(O)C(O)C3N)O[C@@H]2CO)C(N)C(O)C1O (some centres not stated)	x	x	x	x	11%	21%
CN(C)CCCN1c2ccccc2Sc2ccc(C(F)(F)F)cc21	u	u	-14%	u	6.3µM*	21µM*
Cc1coc2c(O)cc3c(c12)O[C@@]1(N2CCCCC2)C(=O)NCCC[C@@H]31	x	x	x	x	-27%	x
COCCOCCOCCC(=O)N[C@@H]1C[C@@H]2CC[C@@]1(C)C2(C)C	x	x	x	x	-1%	x
O=C(Nc1ccccc1Oc1ccccc1)c1cc([N+](=O)[O-])ccc1Cl	-15%	-77*	u	-4%	u	-25%
CCCNC(=O)N1CCN(c2nc(C(C)C)c3c(c2C#N)CC(C)(C)OC3)CC1	u	-66*	u	-9%	x	x
O=C(Nc1cccnc1)c1ccccc1-c1ccccc1	x	-60*	8%	x	x	x
COC(=O)c1ccc(Cn2c(=O)cc(C(F)(F)F)c3c(C)nn(C)c32)cc1	2%	11	-20%	-9%	x	17%[46.1 µM]
Cc1nn(-c2ccc(N3CCCC3)nn2)c(C)c1CCC(=O)N1CCN(c2ccccc2F)CC1	-10%	-62*	-15%	-3%	x	-1%[46.1 µM]
N#Cc1ccccc1OCC(O)CNCCNC(=O)Nc1ccccc1 (configuration not stated)	-15%	x	-1%	i	x	x
Cc1cc(C)cc(-n2c(SCC(N)=O)nc3c([nH]c4ccccc43)c2=O)c1	-22%	-71*	-15%	-18%	x	u
CCN(CC)CCCNC(=O)c1c(C)oc2ncnc(N3CCOCC3)c12	-12%	27	-9%	i	x	-2%[46.1 µM]
COc1cc(OC)c2c(C)c(CC(=O)NCc3ccccc3OC)c(=O)oc2c1	9%	-7	-10%	0%	-4%[46.1 µM]	0%[46.1 µM]
Cc1ccc2c(C)c(C(=O)N3CCCC(C(N)=O)C3)oc2c1C (configuration not stated)	x	-99*	33%	x	x	x
Cc1ccc(N(Cc2cc(=O)[nH]c3ccccc23)C(=O)CCl)c(C)c1	u	-97*	35µM*	u	u	u
Cc1ccc(NC(=O)c2c(C)oc3ccc(O)c(CN4CCN(Cc5ccccc5)CC4)c23)cc1	0%	-21	-19%	-18%	10µM*	u
SMILES	VACV Venus inh	HCMV antiviral	FMDV inh	Vaccinia mCherry	Marburg entry inh	LASV entry inh
O=C1c2cccc3cccc(c23)C(=O)N1CCN1CCN(CC(O)COCc2ccc(Cl)cc2)CC1 (configuration not stated)	u	-79*	u	11µM*	u	18µM*
CCOc1ccc2c(c1)-c1c(ssc1=S)C(C)(C)N2C(=O)c1ccco1	-20%	-5	0%	u	5.2µM*	u
O=S(=O)(NCc1ccncc1)c1ccc(F)c(F)c1	-26%	u	u	u	x	x
N#Cc1ncc(Br)cn1	-9%	x	x	-22%	x	x
CN1CC(C(=O)c2ccc([N+](=O)[O-])cc2)C(c2ccc(Cl)cc2)C1 (configuration not stated)	-12%	-64*	-18%	u	-23%[46.1 µM]	4%
O=C(/C=C/c1ccc2c(c1)OCO2)c1c(O)n(CCC2=CCCCC2)c(=O)[nH]c1=O	-8%	-12	u	i	2%	-12%
CCOc1ccccc1CNS(=O)(=O)c1ccc(-c2cnc(C3CC3)o2)cc1	u	-69*	u	u	x	u
COc1cc(/C=C2\C(=O)ON=C2c2ccccc2)cc(Cl)c1O	40%	20	7.1µM*	14%	-4%[46.1 µM]	2%
CCN(CC)C(=O)CSc1nc2sc3c(c2c(=O)n1CCCOC)CCC3	-11%	-76*	-12%	-13%	23%	-19%
O=S(=O)(c1cccc2c(Cl)cccc12)N1CCCNCC1	-44%	x	0%	-48%	8.9µM*!	-9%
Oc1ccccc1-c1cc(-c2cccc(F)c2)n[nH]1	x	212	18%	x	0%	u
COc1cc2c(cc1OC)-c1cc3cc(OC)c(OC)cc3c(=O)n1CC2	x	x	-16%	x	x	x
COc1ccc(-c2c(C#Cc3ccsc3)c3cc(-c4ccc5c(c4)OCO5)ccc3n2C)cc1	-1%	-71*	-3%	i	x	x
COc1cccc(CCc2ccccc2OCC(CN(C)C)OC(=O)CCC(=O)O)c1 (configuration not stated)	-19%	x	x	-15%	x	x
CCc1nn(CC(=O)NCc2ccco2)c(=O)c2cc3cc(F)ccc3n12	7%	-5	-16%	0%	-20%[46.1 µM]	x
Cc1cc(C)c2c(C)ccnc2c1	-10%	x	x	-17%	x	x
FC(F)(F)c1cc(-c2ccccc2)nc(N2CCCCC2)n1	-7%	-9	-1%	x	-2%	-2%
CCCOc1ccccc1/C=C1\SC(N2CCCCC2)=NC1=O	6%	-82*	17%	-14%	u	u
O=C(Nc1ccc2nc(SCC(=O)N3CCOCC3)sc2c1)c1ccc(Cl)cc1	u	-74*	20µM*	u	u	u
COC(=O)C1[C@H]2[C@@H]3[C@H](c4ccc(C)o4)Nc4ccc(Cl)cc4[C@@H]3N(C(=O)OC(C)(C)C)[C@@H]12 (some centres not stated)	x	-36	x	x	x	x
O=C(Nc1ccccc1Sc1ccccc1)c1cnn2c1NC(=C1CC1)C=C2C(F)(F)F	-13%	x	x	-19%	x	x
CCCc1nnc(NC(=O)c2cc(=O)c3cc(C)c(C)cc3o2)s1	-9%	3	-9%	-3%	1%[46.1 µM]	24%[46.1 µM]
